# CCHF vOTU inh – blocks the CCHF virus ovarian tumor domain protease; CCHFV vOTU protease, Pep-AMC fluorescence; inhibition, % at 11.5 µM; actives 0.55% (n = 370,000); in the data active means inhibition above about 30%; further: 0% = vehicle wells with enzyme and 100% = no enzyme wells
# BoNT A protease – blocks Botulinum neurotoxin A light chain protease; AID 588499; multiplex microsphere protease substrate cleavage, flow cytometry; inhibition, % at 10 µM; actives 0.17% (n = 360,000); further: plate controls were buffer without enzyme for full effect and enzyme alone for no effect
# Anthrax LF prot – anthrax lethal factor protease inhibition. P15917. multiplex microsphere protease cleavage assay, LF. inhibition, % at 10 µM. actives 0.12% (n = 360,000). AID 588501; further: plate controls were buffer without enzyme for full effect and enzyme alone for no effect
# Target sequence (P15917 whole entry, looked up): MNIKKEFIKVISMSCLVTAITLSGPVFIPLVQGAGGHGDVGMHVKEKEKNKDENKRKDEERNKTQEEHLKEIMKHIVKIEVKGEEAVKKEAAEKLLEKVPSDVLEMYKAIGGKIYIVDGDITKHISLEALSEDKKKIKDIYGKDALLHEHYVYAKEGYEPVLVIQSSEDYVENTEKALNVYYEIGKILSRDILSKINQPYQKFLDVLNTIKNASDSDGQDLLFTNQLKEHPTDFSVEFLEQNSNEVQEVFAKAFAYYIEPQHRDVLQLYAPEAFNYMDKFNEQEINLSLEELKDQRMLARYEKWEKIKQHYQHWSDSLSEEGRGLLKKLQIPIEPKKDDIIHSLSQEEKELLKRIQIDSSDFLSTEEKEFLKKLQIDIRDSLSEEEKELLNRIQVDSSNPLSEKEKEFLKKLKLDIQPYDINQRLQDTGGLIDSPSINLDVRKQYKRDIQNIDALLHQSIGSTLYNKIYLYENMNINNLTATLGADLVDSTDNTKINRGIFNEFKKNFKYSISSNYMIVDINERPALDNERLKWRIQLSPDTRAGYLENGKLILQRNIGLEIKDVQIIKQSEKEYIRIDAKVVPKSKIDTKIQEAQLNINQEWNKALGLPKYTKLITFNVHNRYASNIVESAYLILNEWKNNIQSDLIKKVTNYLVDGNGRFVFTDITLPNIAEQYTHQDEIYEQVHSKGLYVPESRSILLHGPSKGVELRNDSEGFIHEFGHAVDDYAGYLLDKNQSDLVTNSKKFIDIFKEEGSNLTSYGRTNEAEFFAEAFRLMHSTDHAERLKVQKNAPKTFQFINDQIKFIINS
# Autofluor counter – flagged as autofluorescent in microsphere protease counterscreen; actives 3.1% (n = 360,000); fluorescence intensity (no concentration beside the values); AID 624483; compound autofluorescence counterscreen, microsphere flow cytometry; active compounds read high; in the data active means fluorescence intensity above about 16000; inconclusive means no clear call, values can overlap the other calls
# 3CLpro inhibitor – SARS-CoV 3CLpro protease inhibition. actives 0.14% (n = 290,000). inhibition, % at 6 µM. AID 1706. P0C6X7. recombinant SARS-CoV 3CLpro, quenched FRET peptide cleavage; in the data active means inhibition above about 12%
# BoNT F protease – blocks Botulinum neurotoxin F light chain protease; inhibition, % at 10 µM; AID 588497; actives 0.22% (n = 360,000); Multiplex microsphere protease cleavage assay, flow cytometry; in the data active means inhibition above about 35%, passing the limit was not always enough; inconclusive means no clear call, values can overlap the other calls; further: plate controls were buffer without enzyme for full effect and enzyme alone for no effect
# * hit, by the source's call; ? = inconclusive; / = no result given. In the library only some 3.9% were active in any assay of this set; here they are far more common. Unless noted, no stated cut-off is given here; in the data, active means inhibition above about 30%; inconclusive means no clear call, values can overlap the other calls; inactive means below that.
SMILES,CCHF vOTU inh,BoNT A protease,Anthrax LF prot,Autofluor counter,3CLpro inhibitor,BoNT F protease
Cc1ccc(Oc2cc(C)nc(-c3ccccc3O)n2)cc1,1,0,1,2993,-3,-8
Cc1ccc(-c2nnn(CC(=O)N(c3ccccc3F)C(C(=O)NCC3CCCO3)c3c[nH]c4ccccc34)n2)cc1 (centres undefined),-5,1,-6,16194*,2,0
COc1ccc(C)cc1S(=O)(=O)NC1CCCC1,-10,0,-5,3104,1,-2
NS(=O)(=O)c1ccc(NC(=O)CSc2ccc3ccccc3n2)cc1,3,-1,-1,16858*,3,-2
S=C1NCN(Cc2ccccc2)CN1,-10,-6,9,3681,-4,15
O=C(CCC(=O)OC(C(=O)c1ccccc1)c1ccccc1)Nc1ccccc1 (centres undefined),9,0,-1,21923*,-1,-2
COC(=O)c1nc(NC(=O)c2ccc(Br)cc2)n[nH]1,6,0,1,2334,1,-8
COCCNC(=O)C1CCCN(Cc2cccc(C#N)c2)CC1 (centres undefined),11,0,-4,3899,/,-4
Cc1cc(C)cc(OCC(=O)N2CCCCCC2)c1,-13,?,-6,22007*,-3,5
CC(C)N1CCc2c(sc(N)c2C#N)C1,-9,25,24,19341*,/,4
C[C@H](CO)N1C[C@H](C)[C@@H](CN(C)C(=O)Nc2ccc(C(C)(C)C)cc2)OCc2cn(nn2)CCCC1=O,8,/,/,/,/,/
O=C1Nc2cc(Cl)ccc2C1(N1CCNCC1)C(F)(F)F (centres undefined),-3,2,-7,18877*,1,-1
COc1ccc(NC(=O)C2(c3ccccc3)CCCC2)cc1,2,-1,-9,4149,-4,-3
CCOc1ccc(C(=O)NCC2(c3ccccc3)CCOCC2)cc1,-6,-1,-1,2975,-3,-14
CC1=NOC2(C1)N(C)c1ccccc1C2(C)C (centres undefined),-8,1,-4,10777,4,1
CCN1CCN(C(=O)c2nn(-c3ccccc3)c(=O)c3ccccc23)CC1,0,2,-2,18559*,-1,2
COc1ccc(-n2c(N)cc(=O)nc2SCC(=O)N2CCN(c3ccccc3)CC2)cc1,-5,-3,-1,6629,-5,-13
O=c1cc(-c2ccc(O)c(O)c2)oc2cc(O)cc(O)c12,13,0,-6,3569,/,-8
COc1ccc(C(=O)NCc2ccccc2OC)cc1,8,6,-4,21799*,-6,2
CCCn1nnnc1-c1cc(Cl)cc(Cl)c1,/,0,1,10923,2,0
CCCN1CNC(=S)N(c2cccc(C)c2C)C1,-4,?,-19,14518,3,22
CC1(C)CC(C#N)(N2CCOCC2)CCO1 (centres undefined),-5,?,1,19964*,-2,2
CCOc1ccc(CCNC(=O)c2cc3ccsc3n2C)cc1OC,11,/,/,/,/,/
CCOC(=O)c1ccc(NC(=O)CN2C(=O)CSC2=O)cc1,-6,1,1,22745*,1,1
N/C(=N\OC(=O)CCCc1ccccc1)c1cccc([N+](=O)[O-])c1,4,1,1,2152,1,3
SMILES,CCHF vOTU inh,BoNT A protease,Anthrax LF prot,Autofluor counter,3CLpro inhibitor,BoNT F protease
O=C(CCCn1c(=O)c2sccc2n(CC(=O)NCc2ccco2)c1=O)NCc1ccco1,-13,?,2,20462*,0,3
CN(C(=O)CN1CCC(NC(=O)C2CCCCC2)CC1)C1CCCCC1,1,-2,-3,23953*,-4,-4
C[C@H](CCC(=O)OCc1cn(CC(=O)c2ccc(O)cc2)nn1)C1CC[C@H]2[C@@H]3CC[C@@H]4C[C@H](O)CC[C@]4(C)[C@H]3C[C@H](O)[C@]12C (some centres undefined),19,0,0,3071,/,-5
CCOc1ccc(S(=O)(=O)NCC(=O)NC2CCCCC2)cc1,-4,0,-4,3865,/,-1
COc1ccc(S(=O)(=O)N(Cc2ccccc2)c2ccccc2C(=O)N2CCOCC2)cc1,5,1,0,3555,4,5
CCOC(=O)N1CCC(NC(=O)CSc2cc(=O)n(CC)c3ccccc23)CC1,-6,3,4,21138*,1,3
O=c1cc(CSc2nnnn2-c2ccccc2)nc(Nc2ccc(F)cc2)[nH]1,4,0,0,23279*,3,3
Cc1csc(NC(=O)C2CCCO2)n1 (centres undefined),11,3,-1,21132*,-1,4
CCN1C(=O)C(=Cc2cc(C)n(C3CC3)c2C)C(=O)N(CC)C1=S,-5,41*,16,2840,-5,8
Cc1ccc(CSc2nnc(-c3cccnc3)n2N)cc1,-10,-1,0,23095*,-2,-4
CCSc1ccc([C@@H]2[C@@H]3C(=O)N(CC)C(=O)[C@@H]3[C@]3(C(=O)OC)CCCCN23)cc1,6,0,-1,3027,/,-11
CN(C)C(Cc1ccccc1)C(=O)c1ccc(-c2ccccc2)cc1 (centres undefined),4,?,-2,16369*,-5,-6
O=C(/C=C/c1ccc(F)cc1)NCCC1=CCCCC1,0,-1,-2,23985*,3,-7
Cc1cccc(NC(=S)NCc2ccccc2Cl)c1C,2,2,-13,4243,-1,37*
C[C@@H]1NC(=O)N(c2ccc(F)cc2)C1=O,5,0,-8,3734,-3,?
COCCNC(=O)C1(C)Oc2ccccc2NC1=O (centres undefined),3,-1,-2,2865,1,1
COCCCN(C(=S)Nc1c(C)cc(C)cc1C)C(C)c1ccccn1 (centres undefined),2,-1,1,4262,1,2
Cc1cc(CC(=O)O)n(C)c1C(=O)c1ccc(Cl)cc1,-3,0,1,6211,/,-5
FC(F)Sc1nnc(-c2cccs2)n1-c1ccccc1,5,1,2,19168*,-5,1
Cc1noc(C)c1CSc1ncnc2sc3c(c12)CCCCC3,-2,1,0,2503,2,3
Cc1cc(C)cc(C(=O)OCCCN(C)C2CN(Cc3cn(Cc4cccc(F)c4)nn3)S(=O)(=O)C2)c1 (centres undefined),18,/,/,/,/,/
O=C(Nc1ccc2c(c1)CCC2)C1COc2ccccc2O1 (centres undefined),-6,0,-6,23530*,1,0
COc1cc(NC(=O)C2CCCO2)c(C(=O)O)cc1OC (centres undefined),/,-1,2,21130*,-6,-5
COc1cccc(C(=O)Nc2ccc(NC(C)=O)cc2)c1,0,?,-4,22073*,5,-1
Cc1ccc(C(=C2C3C=CC2C2C(=O)NC(=O)C32)c2ccc(C)cc2)cc1 (centres undefined),/,1,-1,20213*,6,3

# Compound activity deposited in PubChem BioAssay by several laboratories.
